# Laboratory results taken from article PMC8384837, “Expanding the binding specificity for RNA recognition by a PUF domain”.
# Substitutions are numbered along the chain they refer to.
# Key:
# Assay in all cases: yeast three-hybrid, YBZ-1, SC-Leu-His + 0.5 mM 3-AT, 4 days
# Details in all cases: tags: N-Gal4 AD-HA kept; label: inside an RPR1-promoter hybrid RNA with tandem MS2 sites; ssRNA
# [1] = biological target: PUM1 PUF domain R1-RLQ (Homo sapiens, UniProt Q14671 828-1176, S863R;R864L)
# Method in brief: (§1)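 Pumilio-1 PUF domain libraries, randomized (NNK) at the three base-contacting residues of each repeat, were co-expressed with matching RNA elements from a centromeric plasmid in strain YBZ-1 (LexA–MS2 coat fusion, HIS3 reporter). Transformants were plated on SC-Leu (input) and SC-Leu-His + 0.5 mM 3-AT (selection) for four days, and repeat regions were PCR-amplified and Illumina-sequenced. The interaction score is the log2 change in variant frequency from input to selection, with pseudocount 1 where absent.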
# [2] = biological target: PUM1 PUF domain R3-YYG (Homo sapiens, UniProt Q14671 828-1176, C935Y;R936Y;Q939G)
# Method in brief: as §1
# [3] = biological target: PUM1 PUF domain R5-RKP (Homo sapiens, UniProt Q14671 828-1176, C1007R;R1008K;Q1011P)
# Method in brief: as §1
# [4] = biological target: PUM1 PUF domain R5-RRG (Homo sapiens, UniProt Q14671 828-1176, C1007R;Q1011G)
# Method in brief: as §1
# [5] = biological target: PUM1 PUF domain R5-RCK (Homo sapiens, UniProt Q14671 828-1176, C1007R;R1008C;Q1011K)
# Method in brief: as §1
# [6] = biological target: PUM1 PUF domain R5-SHL (Homo sapiens, UniProt Q14671 828-1176, C1007S;R1008H;Q1011L)
# Method in brief: as §1
# [7] = biological target: T1, PUM1 PUF domain R6-VWT (Homo sapiens, UniProt Q14671 828-1176, N1043V;Y1044W;Q1047T)
# T1 sequence: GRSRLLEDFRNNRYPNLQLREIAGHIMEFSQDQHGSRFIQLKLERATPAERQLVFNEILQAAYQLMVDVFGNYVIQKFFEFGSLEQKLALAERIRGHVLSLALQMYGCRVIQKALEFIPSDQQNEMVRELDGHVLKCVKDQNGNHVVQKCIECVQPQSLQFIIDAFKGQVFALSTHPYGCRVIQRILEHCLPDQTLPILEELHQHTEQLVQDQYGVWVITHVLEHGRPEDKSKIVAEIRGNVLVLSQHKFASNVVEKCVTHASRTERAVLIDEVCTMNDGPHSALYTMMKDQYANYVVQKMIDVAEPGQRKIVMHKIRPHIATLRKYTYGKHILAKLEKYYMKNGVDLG
# Method in brief: as §1
# [8] = biological target: T2, PUM1 PUF domain R6-IFT (Homo sapiens, UniProt Q14671 828-1176, N1043I;Y1044F;Q1047T)
# T2 sequence: T1 sequence with V216I, W217F
# Method in brief: as §1
# [9] = biological target: T3, PUM1 PUF domain R6-EWL (Homo sapiens, UniProt Q14671 828-1176, N1043E;Y1044W;Q1047L)
# T3 sequence: T1 sequence with V216E, T220L
# Method in brief: as §1
# [10] = biological target: PUM1 PUF domain R2-LFI (Homo sapiens, UniProt Q14671 828-1176, N899L;Y900F;Q903I)
# Method in brief: as §1
sequence,measurement,setting,value
GGCUAGAACUAGUGGAUCCCCCGGCGCCCGGCGGCUCGAGCCCGGGUAAGUGUAAAUUGUCUGCAUGCCGCCGGGCGCCAUGCCUGCAGGUCGACUCUAGAAAACAUG,binding signal,[1],4.94 log2 enrichment (interaction score)
GGCUAGAACUAGUGGAUCCCCCGGCGCCCGGCGGCUCGAGCCCGGGUAAGUGUAAAUCGUCUGCAUGCCGCCGGGCGCCAUGCCUGCAGGUCGACUCUAGAAAACAUG,binding signal,[1],5.58 log2 enrichment (interaction score)
GGCUAGAACUAGUGGAUCCCCCGGCGCCCGGCGGCUCGAGCCCGGGUAAGUGUAAGUAGUCUGCAUGCCGCCGGGCGCCAUGCCUGCAGGUCGACUCUAGAAAACAUG,binding signal,[2],6.37 log2 enrichment (interaction score)
GGCUAGAACUAGUGGAUCCCCCGGCGCCCGGCGGCUCGAGCCCGGGUAAGUGUAAAUGGUCUGCAUGCCGCCGGGCGCCAUGCCUGCAGGUCGACUCUAGAAAACAUG,binding signal,[1],2.26 log2 enrichment (interaction score)
GGCUAGAACUAGUGGAUCCCCCGGCGCCCGGCGGCUCGAGCCCGGGUAAGUGUCAAUAGUCUGCAUGCCGCCGGGCGCCAUGCCUGCAGGUCGACUCUAGAAAACAUG,binding signal,[3],3.3 log2 enrichment (interaction score)
same,binding signal,[4],4.19 log2 enrichment (interaction score)
same,binding signal,[5],4.05 log2 enrichment (interaction score)
same,binding signal,[6],0.12 log2 enrichment (interaction score)
GGCUAGAACUAGUGGAUCCCCCGGCGCCCGGCGGCUCGAGCCCGGGUAAGUGUAAAUAGUCUGCAUGCCGCCGGGCGCCAUGCCUGCAGGUCGACUCUAGAAAACAUG,binding signal,[4],2.29 log2 enrichment (interaction score)
same,binding signal,[7],1.67 log2 enrichment (interaction score)
same,binding signal,[6],2.34 log2 enrichment (interaction score)
same,binding signal,[2],4.58 log2 enrichment (interaction score)
GGCUAGAACUAGUGGAUCCCCCGGCGCCCGGCGGCUCGAGCCCGGGUAAGUGAAAAUAGUCUGCAUGCCGCCGGGCGCCAUGCCUGCAGGUCGACUCUAGAAAACAUG,binding signal,[7],6.13 log2 enrichment (interaction score)
same,binding signal,[8],4.79 log2 enrichment (interaction score)
same,binding signal,[9],7.27 log2 enrichment (interaction score)
GGCUAGAACUAGUGGAUCCCCCGGCGCCCGGCGGCUCGAGCCCGGGUAAGUGUGAAUAGUCUGCAUGCCGCCGGGCGCCAUGCCUGCAGGUCGACUCUAGAAAACAUG,binding signal,[4],1.66 log2 enrichment (interaction score)
GGCUAGAACUAGUGGAUCCCCCGGCGCCCGGCGGCUCGAGCCCGGGUAAGUGUAAAAAGUCUGCAUGCCGCCGGGCGCCAUGCCUGCAGGUCGACUCUAGAAAACAUG,binding signal,[10],4.64 log2 enrichment (interaction score)
GGCUAGAACUAGUGGAUCCCCCGGCGCCCGGCGGCUCGAGCCCGGGUAAGUGUUAAUAGUCUGCAUGCCGCCGGGCGCCAUGCCUGCAGGUCGACUCUAGAAAACAUG,binding signal,[4],4.55 log2 enrichment (interaction score)
same,binding signal,[6],2.85 log2 enrichment (interaction score)
